Experiment [1] has as its target Bile acid receptor (Homo sapiens) (UniProt Q96RI1). Put plainly: ATG_IR1_CIS: Attagene CIS-FACTORIAL HepG2 Assay for human Nuclear Receptor Subfamily 1 Group H Member 4 (NR1H4), IR1 submotif (AID 2282946; active means hit-call score of the fitted dose curve at least 0.9, where 1 is the maximum; inactive means score below 0.9). The following applies: IR1 reporter transcription, actives raise or lower the signal. The method, boiled down: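 Readout: reporter transcript levels by RT-PCR with fluorescent capillary electrophoresis, from HepG2 cells transiently transfected with multiplexed cis-regulated reporters and dosed 24 h. Gain- or loss-of-signal fitted versus DMSO negative control.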

In experiment [2] the target is Nuclear receptor subfamily 1 group I member 3 (Homo sapiens) (UniProt Q14994). Put plainly: ATG_CAR_TRANS: Attagene TRANS-FACTORIAL HepG2 Assay for human Constitutive Androstane Receptor (CAR) (AID 2282969).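 Further: activators raise reporter mRNA above DMSO so AC50 marks induction.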 The note with it: HepG2 Attagene TRANS-FACTORIAL CAR reporter. The method, boiled down:
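Steps: transient transfection of HepG2 with multiple GAL4-UAS reporter units; 24 h compound incubation; RNA isolation, RT-PCR, 6-FAM primer extension, HpaI digest; capillary electrophoresis. Gain-of-signal relative to DMSO negative control.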

Experiment [3] deals with Oxysterols receptor LXR-beta (Homo sapiens) (UniProt P55055). Put plainly: ATG_LXRb_TRANS: Attagene TRANS-FACTORIAL HepG2 Assay for human Liver X Receptor beta (LXRb) (AID 2282981). The note with it: HepG2 Attagene TRANS GAL4-LXRb reporter, mRNA. In outline:
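Liver-derived HepG2 cells transfected with Gal4-responsive reporters were dosed for 24 h. Activation was scored as rise in reporter mRNA, by RT-PCR and capillary electrophoresis, above DMSO baseline.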

Experiment [4] has as its target Hepatocyte nuclear factor 4-alpha (Homo sapiens) (UniProt P41235). Put plainly: ATG_HNF4a_TRANS: Attagene TRANS-FACTORIAL HepG2 Assay for human Hepatocyte Nuclear Factor 4 alpha (HNF4a) (AID 2282982). The note with it: HepG2 HNF4a transactivation reporter, mRNA readout. In outline:
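Using HepG2 liver cells transfected with GAL4-UAS reporter units, chemical-induced mRNA increases were assessed after 24 hours. Fluorescent RT-PCR fragments were separated by capillary electrophoresis and compared with DMSO negative controls.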

For experiment [5], the target named is human Peroxisome Proliferator-activated Receptor alpha (PPARa), PPARA (gene 5465) (UniProt Q07869). Put plainly: ATG_PPARa_TRANS: Attagene TRANS-FACTORIAL HepG2 Assay for human Peroxisome Proliferator-activated Receptor alpha (PPARa) (AID 2283001).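 On AC50: potency for gain of reporter signal over DMSO so agonist or activator.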 The method, boiled down:
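Exposure: 24 h, transiently transfected HepG2 cells. Endpoint: GAL4-UAS reporter mRNA, RT-PCR with capillary electrophoresis fluorescence. Baseline: DMSO; increases fitted.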

Experiment [6] deals with Nuclear receptor subfamily 1 group I member 2 (Homo sapiens) (UniProt O75469). Put plainly: ATG_PXR_TRANS: Attagene TRANS-FACTORIAL HepG2 Assay for human Pregnane X Receptor (PXR) (AID 2283008). The method, boiled down:
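Transient HepG2 transfectants carrying multiplexed reporter transcription units; PXR activity read through a Gal4 chimera. 24 h exposure. RT-PCR/CE fluorescence; upward curve fit referenced to DMSO.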

Experiment [7] has as its target human RAR-related Orphan Receptor beta (RORb), RORB (gene 6096) (UniProt Q92753). Put plainly: ATG_RORb_TRANS: Attagene TRANS-FACTORIAL HepG2 Assay for human RAR-related Orphan Receptor beta (RORb) (AID 2283010). The method, boiled down: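 Multiplexed transcription-factor reporter assay: HepG2 cells transiently carrying NR-Gal4/GAL4-UAS constructs, 24 h treatment, mRNA quantified by RT-PCR plus capillary electrophoresis fluorescence; activity scored as induction over DMSO.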

In experiment [8] the target is human RAR-related Orphan Receptor gamma (RORg), RORC (gene 6097) (UniProt P51449). Put plainly: ATG_RORg_TRANS: Attagene TRANS-FACTORIAL HepG2 Assay for human RAR-related Orphan Receptor gamma (RORg) (AID 2283011). The method, boiled down: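 First, HepG2 liver cells were transfected with GAL4-UAS-driven reporter constructs and the RORg-Gal4 fusion. Next, they were treated with chemical for 24 h. Finally, reporter mRNA was quantified by RT-PCR and capillary electrophoresis, with upward activity fitted against DMSO.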

Experiment [9] concerns the target human Vitamin D Receptor (VDR), VDR (gene 7421) (UniProt P11473). Put plainly: ATG_VDR_TRANS: Attagene TRANS-FACTORIAL HepG2 Assay for human Vitamin D Receptor (VDR) (AID 2283022). The method, boiled down: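 Steps: transfect HepG2 with GAL4-UAS-driven reporter constructs; dose compounds 24 h; isolate RNA, reverse-transcribe, PCR-amplify with 6-FAM-labelled primer extension and HpaI digestion; quantify fragments by capillary electrophoresis relative to DMSO.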

Experiment [10] in a line: ATG_XTT_Cytotoxicity: Cytotoxicity Assessment in the Attagene TRANS-FACTORIAL HepG2 Assay (AID 2283584).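 On AC50: cells exposed to compound for 24 h before reading; active means loss of viability signal versus DMSO baseline.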 In outline:
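Cells: human HepG2, transiently transfected with MRTU reporter constructs. Exposure 24 h. Readout: XTT, cell number. Baseline/neg ctrl DMSO; loss-of-signal scored.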

Experiment [11] in a line: TOX21_p53_BLA_p2_viability: Viability Assessment in the Tox21 HCT-116 p53 Agonism Beta-lactamase Assay, Phase 2 (AID 2283591).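 Further: compound exposure lasted 16 h at 37 °C; actives lower the ATP signal meaning cytotoxicity.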 In outline: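 HCT-116 p53-bla cells (4000/well) rested 5 h at 37C, then received compounds in DMSO (217-fold dilution) for 16 h at 37C, 5% CO2. After the CCF4 read, CellTiter-Glo was added; ATP luminescence was read after 30 min at room temperature.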

The nature of experiment [12]: TOX21_p53_BLA_p3_viability: Viability Assessment in the Tox21 HCT-116 p53 Agonism Beta-lactamase Assay, Phase 3 (AID 2283593).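 Further: cells exposed to compound for 16 h before reading.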 In outline: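 HCT-116 cells (4000/well) rested 5 h at 37C, then got DMSO compounds by pin tool (217-fold dilution) for 16 h at 37C, 5% CO2. After the bla read, CellTiter-Glo was added and luminescence read at 30 min, room temperature.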
The target of experiment [13] is Retinoic acid receptor alpha (Homo sapiens) (UniProt P10276). Put plainly: ATG_DR5_RAR_CIS: Attagene CIS-FACTORIAL HepG2 Assay for human Retinoic Acid Receptor Alpha (RARE), DR5 submotif (AID 2282934; active means hit-call score of the fitted dose curve at least 0.9, where 1 is the maximum; inactive means score below 0.9). The following applies: HepG2 Attagene cis-factorial RARE DR5 reporter, mRNA; actives raise or lower the signal. In outline: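 Transfected HepG2 reporter cells are exposed to chemicals for 24 h. Then RNA is extracted and the DR5 element reporter transcript is measured by RT-PCR and capillary electrophoresis, with bidirectional curve fitting relative to DMSO.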

The target of experiment [14] is Nuclear receptor subfamily 4 group A member 2 (Homo sapiens) (UniProt P43354). Put plainly: ATG_NURR1_TRANS: Attagene TRANS-FACTORIAL HepG2 Assay for human Nuclear Receptor Related Protein 1 (NURR1) (AID 2282985). The following applies: HepG2 Attagene TRANS reporter, mRNA readout. In outline:
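Chimeric NR-Gal4 proteins were expressed in human HepG2 cells bearing GAL4-UAS reporter units, and induced reporter mRNA was quantified 24 h post-dosing by RT-PCR and capillary electrophoresis.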

In experiment [15] the target is Cellular tumor antigen p53 (Homo sapiens) (UniProt P04637). Put plainly: TOX21_p53_BLA_p3_ratio: Tox21 HCT-116 p53 Agonism Beta-lactamase Assay, Ratio, Phase 3 (AID 2283596). The method, boiled down: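 Cells were seeded at 4000/well, rested 5 h at 37C, then dosed with DMSO compound solutions (217-fold dilution) for 16 h. CCF4-AM substrate was loaded for 2 h at room temperature, and the 460/530 nm emission ratio was fitted for gain of signal versus DMSO.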

Experiment [16] in a line: TOX21_p53_BLA_p4_viability: Viability Assessment in the Tox21 HCT-116 p53 Agonism Beta-lactamase Assay, Phase 4 (AID 2283597).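 Further: hits lower the luminescence signal meaning cytotoxicity.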 In outline: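 Readout: ATP luminescence (CellTiter-Glo), measured 30 min after reagent addition at RT. The reagent followed a 2 h CCF4-AM incubation, and the cells had been exposed to compound for 16 h at 37C.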
Experiment [17] in a line: CCTE_Harrill_HTTr_Viability_MCF7: CCTE's 6-hour Cell Viability Assessment for the High-Throughput Transcriptomics (HTTr) Platform, in MCF-7 cells cultured in DMEM + 10% fetal bovine serum, Harrill Lab (AID 2284010; active means hit-call score of the fitted dose curve at least 0.9, where 1 is the maximum; inactive means score below 0.9). The method, boiled down: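 Eight-point concentration series, six-hour exposure. Propidium iodide exclusion imaged to assess membrane integrity as a cytotoxicity readout; bidirectional fitting was done with DMSO as negative control and activity baseline.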

A short description of experiment [18]: ATG_GAL4_TRANS: Attagene TRANS-FACTORIAL HepG2 Assay for GAL4 (Internal Marker) (AID 2282976). The following applies: HepG2 Attagene TRANS GAL4 internal marker reporter. The method, boiled down: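 First, HepG2 cells were transfected with reporter units under GAL4-UAS control. Next, they were treated with chemical for 24 h. Finally, RNA was reverse-transcribed, PCR-amplified, FAM-labelled and resolved by capillary electrophoresis, with induction scored against DMSO.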

For experiment [19], the target named is Oxysterols receptor LXR-alpha (Homo sapiens) (UniProt Q13133). Put plainly: ATG_LXRa_TRANS: Attagene TRANS-FACTORIAL HepG2 Assay for human Liver X Receptor alpha (LXRa) (AID 2282980). The note with it: HepG2 Attagene TRANS reporter, LXRa transactivation. In outline:
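Transfect HepG2 with GAL4-UAS multiplex reporter constructs (TRANS format, chimeric receptor-GAL4); treat 24 h; extract RNA, reverse-transcribe, PCR-amplify, FAM-label, HpaI-digest; resolve fragments by capillary electrophoresis. Upward response vs DMSO.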

Experiment [20] concerns the target human Peroxisome Proliferator-activated Receptor delta (PPARd), PPARD (gene 5467) (UniProt Q03181). Put plainly: ATG_PPARd_TRANS: Attagene TRANS-FACTORIAL HepG2 Assay for human Peroxisome Proliferator-activated Receptor delta (PPARd) (AID 2283002). The method, boiled down: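 Measured quantity: GAL4-UAS reporter transcript induction in HepG2 after 24 h chemical dosing, with NR-Gal4 chimeras supplied by transient transfection. Detection by RT-PCR and capillary electrophoresis; upward fit against DMSO.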

Results on six compounds are retold here after PubChem BioAssay (EPA / NIEHS).

Values joined by “and” are separate entries in the source; they are usually repeats but may differ in a detail not shown here. Equal values may be shown once. Inconclusive results are not listed. More than one record can exist for a structure, and the calls need not agree. Active and inactive are the calls of the source. How the source made its calls, unless noted: active means hit-call score of the fitted dose curve at least 0.9, where 1 is the maximum; inconclusive means response in the unintended direction; inactive means score below 0.9.

Chain of Oxysterols receptor LXR-beta (Homo sapiens) (P55055 whole entry, looked up, the tested form may be a part): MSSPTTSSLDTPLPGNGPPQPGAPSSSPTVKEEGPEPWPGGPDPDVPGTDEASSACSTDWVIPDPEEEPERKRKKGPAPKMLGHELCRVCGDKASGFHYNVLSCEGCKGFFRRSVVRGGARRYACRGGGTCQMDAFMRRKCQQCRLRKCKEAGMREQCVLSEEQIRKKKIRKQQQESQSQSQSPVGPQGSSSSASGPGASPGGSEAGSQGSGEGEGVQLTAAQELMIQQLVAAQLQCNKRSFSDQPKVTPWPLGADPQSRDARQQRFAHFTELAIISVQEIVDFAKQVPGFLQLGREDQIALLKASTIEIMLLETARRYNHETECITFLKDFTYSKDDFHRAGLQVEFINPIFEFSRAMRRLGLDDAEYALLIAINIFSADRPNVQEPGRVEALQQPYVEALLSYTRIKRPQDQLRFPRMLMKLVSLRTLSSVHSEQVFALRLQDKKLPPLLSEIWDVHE
Chain of Nuclear receptor subfamily 1 group I member 2 (Homo sapiens) (O75469 whole entry, looked up, the tested form may be a part): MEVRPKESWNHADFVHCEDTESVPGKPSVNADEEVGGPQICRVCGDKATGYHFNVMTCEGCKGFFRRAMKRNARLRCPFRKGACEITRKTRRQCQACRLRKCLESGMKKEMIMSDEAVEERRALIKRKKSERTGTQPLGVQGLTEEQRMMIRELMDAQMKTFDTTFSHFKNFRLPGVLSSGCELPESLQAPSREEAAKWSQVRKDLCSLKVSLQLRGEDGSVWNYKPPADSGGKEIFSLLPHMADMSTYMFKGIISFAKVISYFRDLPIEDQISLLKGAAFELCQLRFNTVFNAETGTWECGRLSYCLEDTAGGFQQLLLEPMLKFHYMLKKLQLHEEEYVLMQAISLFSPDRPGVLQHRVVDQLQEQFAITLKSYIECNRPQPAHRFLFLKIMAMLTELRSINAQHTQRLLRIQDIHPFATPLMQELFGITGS
Chain of Cellular tumor antigen p53 (Homo sapiens) (P04637 whole entry, looked up): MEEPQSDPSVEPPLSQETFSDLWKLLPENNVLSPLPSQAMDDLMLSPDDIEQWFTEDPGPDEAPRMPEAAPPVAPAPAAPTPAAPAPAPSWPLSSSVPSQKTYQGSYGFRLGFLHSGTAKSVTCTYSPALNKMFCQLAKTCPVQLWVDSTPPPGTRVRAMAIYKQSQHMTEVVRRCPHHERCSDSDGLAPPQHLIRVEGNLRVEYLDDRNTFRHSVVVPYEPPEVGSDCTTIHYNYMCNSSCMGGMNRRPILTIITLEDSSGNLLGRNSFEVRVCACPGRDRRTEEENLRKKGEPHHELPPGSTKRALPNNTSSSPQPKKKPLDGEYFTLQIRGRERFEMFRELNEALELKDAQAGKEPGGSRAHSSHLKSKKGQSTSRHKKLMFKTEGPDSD
Chain of human Peroxisome Proliferator-activated Receptor delta (PPARd), PPARD (gene 5467) (Q03181 whole entry, looked up, the tested form may be a part): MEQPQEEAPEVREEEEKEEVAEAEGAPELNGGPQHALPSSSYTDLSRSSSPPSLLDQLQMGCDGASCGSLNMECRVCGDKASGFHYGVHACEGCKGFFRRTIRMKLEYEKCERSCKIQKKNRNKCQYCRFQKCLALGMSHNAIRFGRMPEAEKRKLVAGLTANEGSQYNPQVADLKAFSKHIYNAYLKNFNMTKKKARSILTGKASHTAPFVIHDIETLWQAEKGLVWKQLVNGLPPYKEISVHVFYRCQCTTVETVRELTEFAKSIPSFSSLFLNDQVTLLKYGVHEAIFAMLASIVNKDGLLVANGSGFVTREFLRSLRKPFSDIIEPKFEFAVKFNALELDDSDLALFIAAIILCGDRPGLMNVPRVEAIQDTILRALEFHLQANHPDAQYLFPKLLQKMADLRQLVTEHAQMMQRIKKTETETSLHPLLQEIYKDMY
Chain of human Peroxisome Proliferator-activated Receptor alpha (PPARa), PPARA (gene 5465) (Q07869 whole entry, looked up, the tested form may be a part): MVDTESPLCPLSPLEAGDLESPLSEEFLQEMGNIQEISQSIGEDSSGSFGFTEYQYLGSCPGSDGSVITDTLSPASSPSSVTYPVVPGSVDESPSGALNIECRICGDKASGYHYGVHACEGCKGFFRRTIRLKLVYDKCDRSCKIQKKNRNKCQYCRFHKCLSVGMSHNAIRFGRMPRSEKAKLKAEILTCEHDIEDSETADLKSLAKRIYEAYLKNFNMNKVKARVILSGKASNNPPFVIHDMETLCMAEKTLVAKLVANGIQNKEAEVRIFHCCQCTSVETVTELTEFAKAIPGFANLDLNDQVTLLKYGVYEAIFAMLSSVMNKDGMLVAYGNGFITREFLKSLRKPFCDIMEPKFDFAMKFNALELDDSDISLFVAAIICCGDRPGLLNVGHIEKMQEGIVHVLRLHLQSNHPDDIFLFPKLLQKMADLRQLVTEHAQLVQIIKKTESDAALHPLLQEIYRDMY
Chain of Bile acid receptor (Homo sapiens) (Q96RI1 whole entry, looked up): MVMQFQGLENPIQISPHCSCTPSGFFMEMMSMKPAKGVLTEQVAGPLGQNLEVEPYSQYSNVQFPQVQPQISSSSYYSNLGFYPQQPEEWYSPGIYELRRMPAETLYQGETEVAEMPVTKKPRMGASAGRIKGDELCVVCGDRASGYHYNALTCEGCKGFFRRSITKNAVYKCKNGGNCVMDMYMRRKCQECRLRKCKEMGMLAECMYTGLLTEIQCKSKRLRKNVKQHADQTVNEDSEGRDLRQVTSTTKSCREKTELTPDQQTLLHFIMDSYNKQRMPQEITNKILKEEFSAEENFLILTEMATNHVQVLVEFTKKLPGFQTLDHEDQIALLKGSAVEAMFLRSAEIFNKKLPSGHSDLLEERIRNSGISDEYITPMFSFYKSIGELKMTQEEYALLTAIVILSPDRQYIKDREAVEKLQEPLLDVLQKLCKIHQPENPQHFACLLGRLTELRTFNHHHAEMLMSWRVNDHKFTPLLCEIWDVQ
Chain of Nuclear receptor subfamily 4 group A member 2 (Homo sapiens) (P43354 whole entry, looked up, the tested form may be a part): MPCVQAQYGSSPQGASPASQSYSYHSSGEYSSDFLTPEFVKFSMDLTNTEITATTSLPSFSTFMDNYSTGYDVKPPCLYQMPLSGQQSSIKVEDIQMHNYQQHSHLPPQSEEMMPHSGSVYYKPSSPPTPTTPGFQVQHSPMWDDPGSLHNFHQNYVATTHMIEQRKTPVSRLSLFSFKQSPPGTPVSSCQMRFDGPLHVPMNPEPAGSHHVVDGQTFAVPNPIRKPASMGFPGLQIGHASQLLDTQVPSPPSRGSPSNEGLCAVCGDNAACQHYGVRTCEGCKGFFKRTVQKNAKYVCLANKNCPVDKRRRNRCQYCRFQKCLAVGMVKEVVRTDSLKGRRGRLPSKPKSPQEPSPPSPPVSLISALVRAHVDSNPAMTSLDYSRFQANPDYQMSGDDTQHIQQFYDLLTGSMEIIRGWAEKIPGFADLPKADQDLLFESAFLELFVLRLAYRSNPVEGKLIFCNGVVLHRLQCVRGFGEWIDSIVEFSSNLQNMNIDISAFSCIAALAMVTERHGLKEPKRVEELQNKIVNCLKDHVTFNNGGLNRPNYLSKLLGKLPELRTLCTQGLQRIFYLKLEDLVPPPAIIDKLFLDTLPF
Chain of Nuclear receptor subfamily 1 group I member 3 (Homo sapiens) (Q14994 whole entry, looked up, the tested form may be a part): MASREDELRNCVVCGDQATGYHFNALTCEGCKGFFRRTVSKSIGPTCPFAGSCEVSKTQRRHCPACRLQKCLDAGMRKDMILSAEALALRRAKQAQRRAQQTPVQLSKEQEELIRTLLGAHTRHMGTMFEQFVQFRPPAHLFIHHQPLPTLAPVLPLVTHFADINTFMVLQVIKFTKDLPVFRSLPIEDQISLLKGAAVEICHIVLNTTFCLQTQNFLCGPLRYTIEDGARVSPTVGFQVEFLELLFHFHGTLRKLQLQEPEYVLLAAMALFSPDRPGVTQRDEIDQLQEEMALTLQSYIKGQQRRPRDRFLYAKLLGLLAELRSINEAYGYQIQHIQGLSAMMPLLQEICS
Chain of human Vitamin D Receptor (VDR), VDR (gene 7421) (P11473 whole entry, looked up, the tested form may be a part): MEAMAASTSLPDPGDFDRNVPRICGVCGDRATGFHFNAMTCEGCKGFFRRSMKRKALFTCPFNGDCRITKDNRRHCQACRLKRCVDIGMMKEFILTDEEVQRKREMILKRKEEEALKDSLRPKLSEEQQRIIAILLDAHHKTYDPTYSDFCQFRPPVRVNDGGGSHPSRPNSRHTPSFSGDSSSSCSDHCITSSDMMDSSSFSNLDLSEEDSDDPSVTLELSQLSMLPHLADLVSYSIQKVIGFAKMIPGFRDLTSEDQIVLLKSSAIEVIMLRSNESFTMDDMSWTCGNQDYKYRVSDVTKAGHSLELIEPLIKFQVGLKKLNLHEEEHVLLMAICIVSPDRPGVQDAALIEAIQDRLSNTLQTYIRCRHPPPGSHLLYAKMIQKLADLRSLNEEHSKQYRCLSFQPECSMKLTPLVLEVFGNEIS
Chain of human RAR-related Orphan Receptor gamma (RORg), RORC (gene 6097) (P51449 whole entry, looked up, the tested form may be a part): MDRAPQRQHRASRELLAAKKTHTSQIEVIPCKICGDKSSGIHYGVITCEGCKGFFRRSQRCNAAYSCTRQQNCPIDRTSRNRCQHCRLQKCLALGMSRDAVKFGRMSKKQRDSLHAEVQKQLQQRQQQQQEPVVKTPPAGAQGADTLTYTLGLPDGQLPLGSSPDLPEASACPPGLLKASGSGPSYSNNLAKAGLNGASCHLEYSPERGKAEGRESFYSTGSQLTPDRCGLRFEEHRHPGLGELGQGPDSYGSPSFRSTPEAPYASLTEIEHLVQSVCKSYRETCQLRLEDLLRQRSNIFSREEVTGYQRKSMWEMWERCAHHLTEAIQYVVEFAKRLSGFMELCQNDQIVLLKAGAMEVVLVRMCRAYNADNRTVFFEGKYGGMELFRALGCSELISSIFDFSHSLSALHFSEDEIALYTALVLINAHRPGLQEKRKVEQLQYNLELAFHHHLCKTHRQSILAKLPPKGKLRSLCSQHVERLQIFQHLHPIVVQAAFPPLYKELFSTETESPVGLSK

With `O=[N+]([O-])C=Cc1ccccc1`, the AC50 in [1] is 46.8 µM (active); in experiment [4], 47.5 µM (active); in experiment [6], 8.62 µM (active); in experiment [10], 75.7 µM (active); in [11] it was 27.2 µM (active). In addition, the call in experiment [2], in [3], in experiment [5], in [7], in [8] and in [9] was inactive. Further, the compound was called inactive in [12].
For the compound `c1cc(OCC2CO2)ccc1Cc1ccc(OCC2CO2)cc1` (stereo not given), the compound was classed as inactive in experiment [13], in [3], in experiment [14], in [8], in experiment [9] and in experiment [11]. Further, the compound was classed as inactive in experiment [12], in [16] and in [17]. The half-maximal activity concentration (AC50) in experiment [1] is 37.4 µM (active); in experiment [12], 87.4 µM (active); in experiment [15] it was 75.1 µM (active) and 79.5 µM (active).
As to `ClCC(Cl)Cl`, the outcome in experiment [2], in [18], in experiment [5], in [8], in [9] and in experiment [10] was inactive. The compound was classed as inactive in experiment [11] and in [12]. In addition, the AC50 in [6] was 26.6 µM (active).
Take `CC(=O)C=Cc1ccccc1`: the call in experiment [2], in [18], in experiment [19], in experiment [3], in [14] and in experiment [20] was inactive. Also, the compound was classed as inactive in experiment [7], in [8], in experiment [9], in experiment [10] and in [17]. Further, the AC50 in [5] is 100 µM (active).
`O=C1Nc2ccc(Cl)cc2C(c2ccccc2)=NC1O` (stereo not given): the call in experiment [13], in experiment [19], in [3], in experiment [5], in experiment [20] and in experiment [6] was inactive. Besides, the compound was classed as inactive in experiment [9], in experiment [11], in experiment [12], in experiment [15], in experiment [16] and in experiment [17].
With `Clc1ccc(-c2ccccc2)cc1`, the compound was called inactive in experiment [1], in experiment [2], in experiment [18], in experiment [14], in experiment [20] and in experiment [6]. Moreover, the result in [9] and in [17] was inactive.
